Source: the supplement of paper PMC10849652
About 8,800 targets were measured; listed, in parts, are those with a hit and a random draw of the rest. About 0.5% of all pairs of compound and target were hits. Unmarked numbers belong to inactive results.

Tests used:
Assay in all cases: log2 fold change, soluble protein after heating vs DMSO (PISA); higher = thermal stabilisation; K562 lysate, 10 uM; active = over 0.2 and 3.5 SD of the protein, either way, in both replicates (recomputed)
alvocidib = compound: CN1CC[C@H](c2c(O)cc(O)c3c(=O)cc(-c4ccccc4Cl)oc23)[C@H](O)C1 [alvocidib]
Outline: (§1)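 Quantification was by TMTpro 16plex LC-MS/MS with equalised channel sums, applied to the supernatant after 21,000xg for 90 min. Samples were crude K562 extract at 1 mg/mL protein in PBS pH 7.4 with 1 mM MgCl2, treated with 10 μM compound for 30 min, heated for 3 min across 48°C-58°C, pooled and brought to 0.5% NP-40 at 4°C. Values are log-two fold changes in thermal stability relative to solvent controls, from duplicates.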

Tubastatin A = compound: CN1CCc2c(c3ccccc3n2Cc2ccc(C(=O)NO)cc2)C1 [Tubastatin A]
Outline: as §1

[1] = compound: CNC(=O)C1=CC=CC=C1NC2=NC(=NC=C2Cl)NC3=C(C=C(C=C3)N4CCOCC4)OC
Outline: as §1

defactinib = compound: CNC(=O)c1ccc(Nc2ncc(C(F)(F)F)c(NCc3nccnc3N(C)S(C)(=O)=O)n2)cc1 [defactinib]
Outline: as §1

[2] = compound: CNc1nc(-c2ccc3c(N)n[nH]c3c2)cc(N2C[C@@H](C(=O)NC3CCCCC3)CC[C@H]2C)n1
Outline: as §1

encorafenib = compound: COC(=O)N[C@@H](C)CNc1nccc(-c2cn(C(C)C)nc2-c2cc(Cl)cc(NS(C)(=O)=O)c2F)n1 [encorafenib]
Outline: as §1

[3] = compound: COC(=O)[C@H](CCSC)NC(=O)C1=C(C=C(C=C1)NC[C@H](CS)N)C2=CC=CC=C2
Outline: as §1

alisertib = compound: COc1cc(Nc2ncc3c(n2)-c2ccc(Cl)cc2C(c2c(F)cccc2OC)=NC3)ccc1C(=O)O [alisertib]
Outline: as §1

[4] = compound: COc1cc2nc(-c3cc(F)ccc3O)nc(N[C@@H]3CNC[C@H]3C(C)(C)O)c2cc1OC
Outline: as §1

gefitinib = compound: COc1cc2ncnc(Nc3ccc(F)c(Cl)c3)c2cc1OCCCN1CCOCC1 [gefitinib]
Outline: as §1

lapatinib = compound: CS(=O)(=O)CCNCc1ccc(-c2ccc3ncnc(Nc4ccc(OCc5cccc(F)c5)c(Cl)c4)c3c2)o1 [lapatinib]
Outline: as §1

pictilisib = compound: CS(=O)(=O)N1CCN(Cc2cc3nc(-c4cccc5[nH]ncc45)nc(N4CCOCC4)c3s2)CC1 [pictilisib]
Outline: as §1

crizotinib = compound: C[C@@H](Oc1cc(-c2cnn(C3CCNCC3)c2)cnc1N)c1c(Cl)ccc(F)c1Cl [crizotinib]
Outline: as §1

[5] = compound: C[C@H](C1=CC=C(C=C1)C(=O)NC2=C3C=CNC3=NC=C2)N
Outline: as §1

duvelisib = compound: C[C@H](Nc1ncnc2nc[nH]c12)c1cc2cccc(Cl)c2c(=O)n1-c1ccccc1 [duvelisib]
Outline: as §1

gandotinib = compound: Cc1cc(Nc2cc(CN3CCOCC3)c3nc(C)c(Cc4ccc(Cl)cc4F)n3n2)n[nH]1 [gandotinib]
Outline: as §1

tozasertib = compound: Cc1cc(Nc2cc(N3CCN(C)CC3)nc(Sc3ccc(NC(=O)C4CC4)cc3)n2)n[nH]1 [tozasertib]
Outline: as §1

doramapimod = compound: Cc1ccc(-n2nc(C(C)(C)C)cc2NC(=O)Nc2ccc(OCCN3CCOCC3)c3ccccc23)cc1 [doramapimod]
Outline: as §1

bafetinib = compound: Cc1ccc(NC(=O)c2ccc(CN3CC[C@H](N(C)C)C3)c(C(F)(F)F)c2)cc1Nc1nccc(-c2cncnc2)n1 [bafetinib]
Outline: as §1

[6] = compound: Cc1cccc(CC(=O)N2CCc3c2ccc(-c2cn(C)c4ncnc(N)c24)c3F)n1
Outline: as §1

Sequence of UniProt P24863 (P24863 whole entry, looked up): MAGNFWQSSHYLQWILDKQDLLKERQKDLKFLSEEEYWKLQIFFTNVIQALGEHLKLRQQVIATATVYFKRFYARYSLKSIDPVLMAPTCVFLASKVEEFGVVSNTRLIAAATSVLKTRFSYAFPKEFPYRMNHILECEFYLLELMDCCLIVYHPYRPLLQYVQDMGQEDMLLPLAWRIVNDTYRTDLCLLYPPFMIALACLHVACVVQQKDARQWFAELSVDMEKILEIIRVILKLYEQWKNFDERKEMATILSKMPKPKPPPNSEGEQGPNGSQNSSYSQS
Sequence of UniProt Q14692 (Q14692 whole entry, looked up): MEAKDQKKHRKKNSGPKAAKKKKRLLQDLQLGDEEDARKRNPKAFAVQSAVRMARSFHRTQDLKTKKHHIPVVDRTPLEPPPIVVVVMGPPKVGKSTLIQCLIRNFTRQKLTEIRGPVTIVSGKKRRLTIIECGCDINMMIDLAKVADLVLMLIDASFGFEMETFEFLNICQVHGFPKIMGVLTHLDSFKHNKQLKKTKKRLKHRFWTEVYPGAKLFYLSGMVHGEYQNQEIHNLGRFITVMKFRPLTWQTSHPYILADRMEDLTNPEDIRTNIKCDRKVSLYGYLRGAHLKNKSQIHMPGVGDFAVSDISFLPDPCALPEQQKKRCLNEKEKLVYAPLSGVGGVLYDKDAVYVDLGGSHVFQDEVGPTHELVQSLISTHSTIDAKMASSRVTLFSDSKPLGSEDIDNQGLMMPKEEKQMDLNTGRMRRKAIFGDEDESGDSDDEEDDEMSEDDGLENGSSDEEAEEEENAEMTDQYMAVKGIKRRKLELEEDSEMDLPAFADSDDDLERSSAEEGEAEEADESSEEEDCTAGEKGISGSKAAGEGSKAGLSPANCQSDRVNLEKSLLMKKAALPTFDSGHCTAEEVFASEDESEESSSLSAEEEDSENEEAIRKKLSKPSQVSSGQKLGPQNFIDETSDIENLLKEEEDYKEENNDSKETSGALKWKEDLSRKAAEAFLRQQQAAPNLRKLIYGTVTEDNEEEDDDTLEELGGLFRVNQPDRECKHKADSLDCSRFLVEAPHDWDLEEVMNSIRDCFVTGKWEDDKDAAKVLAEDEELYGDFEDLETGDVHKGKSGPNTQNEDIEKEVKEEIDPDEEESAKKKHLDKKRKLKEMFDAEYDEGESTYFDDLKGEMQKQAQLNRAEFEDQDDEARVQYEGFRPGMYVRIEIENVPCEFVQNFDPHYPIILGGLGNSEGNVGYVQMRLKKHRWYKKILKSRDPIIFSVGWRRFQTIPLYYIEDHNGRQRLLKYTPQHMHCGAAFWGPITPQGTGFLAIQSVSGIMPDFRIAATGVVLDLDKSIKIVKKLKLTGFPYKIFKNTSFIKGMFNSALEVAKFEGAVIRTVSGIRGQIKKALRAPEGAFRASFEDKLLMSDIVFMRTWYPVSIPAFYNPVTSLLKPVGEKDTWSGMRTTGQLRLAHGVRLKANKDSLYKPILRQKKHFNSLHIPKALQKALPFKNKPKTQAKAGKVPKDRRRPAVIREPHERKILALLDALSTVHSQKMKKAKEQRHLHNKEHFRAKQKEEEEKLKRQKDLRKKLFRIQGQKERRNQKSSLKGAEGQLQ
Sequence of UniProt P56945 (P56945 whole entry, looked up): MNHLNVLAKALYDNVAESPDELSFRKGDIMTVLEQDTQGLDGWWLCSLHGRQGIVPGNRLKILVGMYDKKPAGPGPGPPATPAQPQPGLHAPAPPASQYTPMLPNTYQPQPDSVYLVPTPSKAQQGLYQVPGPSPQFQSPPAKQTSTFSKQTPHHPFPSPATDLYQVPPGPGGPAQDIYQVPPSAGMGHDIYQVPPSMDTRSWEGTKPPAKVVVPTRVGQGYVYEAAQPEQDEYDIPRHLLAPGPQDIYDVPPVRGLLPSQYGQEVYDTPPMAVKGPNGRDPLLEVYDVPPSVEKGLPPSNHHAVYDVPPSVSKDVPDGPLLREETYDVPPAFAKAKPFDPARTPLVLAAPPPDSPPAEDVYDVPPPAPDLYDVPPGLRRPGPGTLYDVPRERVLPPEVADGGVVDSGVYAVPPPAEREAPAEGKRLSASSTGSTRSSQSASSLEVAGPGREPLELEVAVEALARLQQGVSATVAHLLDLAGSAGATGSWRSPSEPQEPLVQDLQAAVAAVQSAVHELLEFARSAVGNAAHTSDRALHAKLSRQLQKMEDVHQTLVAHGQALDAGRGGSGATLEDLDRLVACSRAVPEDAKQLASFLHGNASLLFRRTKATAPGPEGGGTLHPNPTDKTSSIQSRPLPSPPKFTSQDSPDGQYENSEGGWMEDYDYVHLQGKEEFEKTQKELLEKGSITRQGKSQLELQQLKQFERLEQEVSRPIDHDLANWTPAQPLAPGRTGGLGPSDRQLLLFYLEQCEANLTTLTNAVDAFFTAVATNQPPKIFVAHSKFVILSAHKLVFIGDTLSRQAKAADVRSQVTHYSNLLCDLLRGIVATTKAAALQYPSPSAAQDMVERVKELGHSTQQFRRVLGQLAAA
Sequence of UniProt O75419 (O75419 whole entry, looked up): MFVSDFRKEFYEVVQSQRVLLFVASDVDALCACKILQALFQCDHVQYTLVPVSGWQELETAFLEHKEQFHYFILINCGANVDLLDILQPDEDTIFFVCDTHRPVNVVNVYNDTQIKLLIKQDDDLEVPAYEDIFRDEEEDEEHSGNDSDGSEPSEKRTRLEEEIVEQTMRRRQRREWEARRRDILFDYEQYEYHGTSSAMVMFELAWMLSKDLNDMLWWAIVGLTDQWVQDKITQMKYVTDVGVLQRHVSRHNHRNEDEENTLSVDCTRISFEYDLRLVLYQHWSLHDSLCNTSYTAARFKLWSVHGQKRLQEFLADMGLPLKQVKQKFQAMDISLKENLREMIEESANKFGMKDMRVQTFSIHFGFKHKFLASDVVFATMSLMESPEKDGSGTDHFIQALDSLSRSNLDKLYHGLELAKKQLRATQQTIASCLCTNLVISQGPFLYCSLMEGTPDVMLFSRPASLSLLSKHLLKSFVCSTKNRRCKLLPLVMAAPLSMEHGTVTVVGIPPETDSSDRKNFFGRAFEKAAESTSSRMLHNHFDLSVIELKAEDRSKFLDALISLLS
Sequence of UniProt O15155 (O15155 whole entry, looked up): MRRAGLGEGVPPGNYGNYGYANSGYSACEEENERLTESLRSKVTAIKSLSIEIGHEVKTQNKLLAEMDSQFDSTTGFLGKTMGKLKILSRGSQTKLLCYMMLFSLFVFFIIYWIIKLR
Sequence of UniProt O75143 (O75143 whole entry, looked up): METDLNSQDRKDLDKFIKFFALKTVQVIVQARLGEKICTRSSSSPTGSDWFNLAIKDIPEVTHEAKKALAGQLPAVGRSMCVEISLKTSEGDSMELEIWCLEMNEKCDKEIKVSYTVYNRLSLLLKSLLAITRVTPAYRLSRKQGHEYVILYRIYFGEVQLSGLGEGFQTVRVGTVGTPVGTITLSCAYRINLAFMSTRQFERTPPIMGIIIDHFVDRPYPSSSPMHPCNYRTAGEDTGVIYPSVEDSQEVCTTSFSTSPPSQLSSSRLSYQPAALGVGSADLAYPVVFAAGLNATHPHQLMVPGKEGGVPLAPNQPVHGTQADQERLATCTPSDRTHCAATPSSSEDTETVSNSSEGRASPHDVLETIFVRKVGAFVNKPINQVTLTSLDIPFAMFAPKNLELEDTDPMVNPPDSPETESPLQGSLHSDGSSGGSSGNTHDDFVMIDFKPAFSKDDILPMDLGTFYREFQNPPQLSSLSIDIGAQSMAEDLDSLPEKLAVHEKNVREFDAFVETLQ
Sequence of UniProt Q9H3Q1 (Q9H3Q1 whole entry, looked up): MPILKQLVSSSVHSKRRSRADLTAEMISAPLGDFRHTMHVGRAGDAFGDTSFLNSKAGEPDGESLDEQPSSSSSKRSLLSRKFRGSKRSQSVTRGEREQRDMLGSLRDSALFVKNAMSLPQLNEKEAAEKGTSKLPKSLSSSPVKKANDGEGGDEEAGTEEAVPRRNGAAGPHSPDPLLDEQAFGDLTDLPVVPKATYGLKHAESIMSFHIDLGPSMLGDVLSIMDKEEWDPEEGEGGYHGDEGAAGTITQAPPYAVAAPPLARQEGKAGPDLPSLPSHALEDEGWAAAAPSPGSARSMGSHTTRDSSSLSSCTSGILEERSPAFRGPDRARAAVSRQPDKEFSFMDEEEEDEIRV
Sequence of UniProt Q96ER9 (Q96ER9 whole entry, looked up): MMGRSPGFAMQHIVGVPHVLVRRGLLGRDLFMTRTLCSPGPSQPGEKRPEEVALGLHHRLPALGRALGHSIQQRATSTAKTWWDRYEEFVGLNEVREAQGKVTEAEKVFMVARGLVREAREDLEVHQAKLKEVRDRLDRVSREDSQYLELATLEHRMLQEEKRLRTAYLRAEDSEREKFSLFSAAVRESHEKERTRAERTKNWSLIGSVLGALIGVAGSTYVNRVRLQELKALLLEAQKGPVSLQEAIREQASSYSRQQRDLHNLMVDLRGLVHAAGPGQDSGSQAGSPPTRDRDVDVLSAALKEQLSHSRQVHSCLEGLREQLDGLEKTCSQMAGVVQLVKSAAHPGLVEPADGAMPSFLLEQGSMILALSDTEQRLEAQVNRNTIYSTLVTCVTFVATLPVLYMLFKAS
Sequence of UniProt Q96A33 (Q96A33 whole entry, looked up): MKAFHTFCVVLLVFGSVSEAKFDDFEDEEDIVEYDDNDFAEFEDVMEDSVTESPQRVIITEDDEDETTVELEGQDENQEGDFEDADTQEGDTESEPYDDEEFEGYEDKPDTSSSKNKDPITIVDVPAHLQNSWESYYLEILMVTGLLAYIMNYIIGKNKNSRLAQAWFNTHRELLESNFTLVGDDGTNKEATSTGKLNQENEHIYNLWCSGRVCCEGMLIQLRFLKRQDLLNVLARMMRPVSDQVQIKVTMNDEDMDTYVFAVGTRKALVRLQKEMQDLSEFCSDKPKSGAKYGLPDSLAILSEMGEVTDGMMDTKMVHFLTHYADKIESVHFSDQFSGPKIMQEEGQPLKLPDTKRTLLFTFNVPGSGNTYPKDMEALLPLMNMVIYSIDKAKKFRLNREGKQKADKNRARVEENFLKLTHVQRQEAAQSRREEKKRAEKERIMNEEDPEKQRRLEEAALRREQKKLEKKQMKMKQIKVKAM

Row | Target | log2 fold change (alvocidib) | log2 fold change (Tubastatin A) | log2 fold change [1] | log2 fold change (defactinib) | log2 fold change [2] | log2 fold change (encorafenib) | log2 fold change [3] | log2 fold change (alisertib) | log2 fold change [4] | log2 fold change (gefitinib) | log2 fold change (lapatinib) | log2 fold change (pictilisib) | log2 fold change (crizotinib) | log2 fold change [5] | log2 fold change (duvelisib) | log2 fold change (gandotinib) | log2 fold change (tozasertib) | log2 fold change (doramapimod) | log2 fold change (bafetinib) | log2 fold change [6]
1 | ATP11A (UniProt P98196) | -0.002 | -0.047 | -0.021 | -0.017 | -0.022 | 0.028 | -0.065 | -0.083 | 0.01 | 0.031 | -0.118 | -0.087 | -0.005 | -0.108 | 0.081 | 0.017 | 0.009 | -0.07 | -0.05 | 0.1
2 | BMS1 (UniProt Q14692) | -0.016 | -0.024 | 0.042 | 0.053 | 0.007 | 0.075 | 0.01 | 0.035 | -0.01 | -0.042 | -0.029 | -0.052 | -0.058 | -0.018 | -0.036 | 0.043 | 0.018 | 0.047 | -0.032 | 0.045
3 | CDC42EP4 (UniProt Q9H3Q1) | -0.086 | -0.013 | 0.041 | 0.033 | 0.113 | 0.079 | -0.054 | -0.085 | -0.017 | 0.006 | 0.031 | 0.029 | -0.017 | -0.047 | -0.029 | 0.223 (active) | -0.017 | 0.157 | -0.027 | 0.102
4 | CCNC (UniProt P24863) | 0.182 | -0.079 | -0.018 | -0.073 | -0.052 | 0.041 | 0.039 | 0.009 | -0.05 | 0.017 | -0.108 | 0.036 | -0.037 | 0.075 | 0.009 | -0.104 | -0.025 | 0.332 (active) | -0.123 | 0.015
5 | BET1 (UniProt O15155) | 0.07 | -0.038 | 0.033 | 0.058 | 0.027 | -0.062 | -0.214 (active) | -0.023 | -0.022 | -0.045 | -0.051 | -0.034 | -0.004 | -0.004 | 0.01 | -0.006 | 0 | 0.03 | -0.056 | 0.03
6 | CCDC32 isoform 2 (UniProt Q9BV29) | -0.102 | -0.033 | -0.061 | 0.095 | 0.04 | 0.055 | -0.065 | -0.098 | -0.045 | -0.026 | 0.04 | 0.02 | -0.021 | -0.195 | 0.024 | 0.025 | 0.062 | 0.007 | -0.087 | 0.085
7 | BORCS5 (UniProt Q969J3) | -0.012 | 0.043 | -0.001 | 0.067 | 0.032 | 0.074 | -0.09 | -0.014 | 0.01 | -0.079 | 0.015 | 0.096 | -0.002 | 0.037 | 0.037 | -0.038 | 0.007 | -0.011 | -0.042 | -0.006
8 | BCAR1 isoform 6 (UniProt P56945) | 0.074 | -0.009 | 0.009 | -0.032 | 0.012 | 0.018 | 0.014 | 0.009 | 0.08 | 0.065 | -0.044 | 0.003 | 0.003 | 0.071 | 0.008 | -0.113 | 0.01 | -0.039 | -0.073 | -0.104
9 | CCDC51 (UniProt Q96ER9) | 0.127 | -0.037 | -0.001 | 0.008 | 0.038 | -0.008 | -0.001 | 0.016 | -0.066 | 0.022 | -0.038 | -0.055 | -0.01 | 0.259 (active) | -0.034 | -0.217 (active) | 0.007 | -0.053 | -0.106 | -0.232
10 | ATG13 isoform 2 (UniProt O75143) | -0.106 | -0.035 | 0.013 | 0.03 | 0.026 | 0.054 | -0.045 | 0.038 | 0.017 | -0.013 | 0.018 | 0.014 | -0.022 | -0.271 (active) | 0.016 | 0.172 | 0.05 | 0.049 | -0.123 | 0.137
11 | CDC45 isoform 3 (UniProt O75419) | 0.031 | -0.138 | 0.031 | 0.028 | -0.017 | 0.001 | 0.019 | 0.023 | 0.009 | -0.034 | -0.036 | -0.014 | -0.009 | 0.023 | -0.007 | -0.079 | 0 | -0.002 | -0.077 | -0.018
12 | CCDC47 (UniProt Q96A33) | 0.009 | 0.016 | -0.015 | 0.004 | -0.028 | -0.045 | -0.037 | 0.037 | -0.035 | -0.011 | -0.05 | 0.005 | -0.016 | -0.012 | -0.03 | -0.145 | -0.009 | -0.018 | -0.031 | 0.049
